Experimental data from PubChem BioAssay (NCATS).
Inconclusive results are not listed. The source made the active and inactive calls. The call rests on the fitted dose curve; in most records, active means well fitted activation curve with a large enough effect in the main read-out, with a control signal flat (not every such curve was filed as active); inconclusive means small, poorly fitted or top-dose-only effect, or effect the other way, or a change in a side signal; inactive means flat fitted curve, though single readings scatter.

biological target: 3',5'-cyclic-AMP phosphodiesterase 4B (Homo sapiens) (UniProt Q07343); assay: qHTS Assay for Inhibitors of PDE-IV (AID 607); settings: HEK293 ACTOne CNG channel cells, membrane potential fluorescence; series mostly up to 22.9 µM
Sequence (Q07343 whole entry, looked up): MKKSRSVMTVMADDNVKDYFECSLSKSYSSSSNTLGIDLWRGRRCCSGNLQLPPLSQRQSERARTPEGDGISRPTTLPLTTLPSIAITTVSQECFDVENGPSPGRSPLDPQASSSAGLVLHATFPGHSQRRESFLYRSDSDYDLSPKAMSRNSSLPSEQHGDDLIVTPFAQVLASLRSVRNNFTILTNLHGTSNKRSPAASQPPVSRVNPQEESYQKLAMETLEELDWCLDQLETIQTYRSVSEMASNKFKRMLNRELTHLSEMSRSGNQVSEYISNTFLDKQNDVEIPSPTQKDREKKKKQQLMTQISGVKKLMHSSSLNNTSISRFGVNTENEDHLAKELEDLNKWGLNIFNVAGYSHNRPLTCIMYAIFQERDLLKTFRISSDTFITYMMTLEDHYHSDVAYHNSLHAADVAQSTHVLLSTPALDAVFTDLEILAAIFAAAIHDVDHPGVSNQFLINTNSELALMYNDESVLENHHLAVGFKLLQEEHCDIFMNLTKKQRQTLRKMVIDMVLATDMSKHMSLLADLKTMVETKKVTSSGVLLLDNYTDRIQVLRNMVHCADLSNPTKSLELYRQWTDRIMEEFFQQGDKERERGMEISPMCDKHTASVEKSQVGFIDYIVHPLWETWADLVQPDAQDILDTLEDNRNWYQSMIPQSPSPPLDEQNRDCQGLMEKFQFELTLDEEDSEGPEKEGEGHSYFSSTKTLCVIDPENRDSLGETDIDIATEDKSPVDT
Description: NIH Chemical Genomics Center [NCGC]
NIH Molecular Libraries Screening Centers Network [MLSCN]
The cyclic nucleotide phosphodiesterases (PDEs) are proteins that catalyze hydrolysis of 3', 5'-cyclic nucleotides, such as cyclic adenosine monophosphate (cAMP) and cyclic guanosine monophosphate (cGMP), to their corresponding 5'-nucleotide monophosphates. These enzymes play an important role in controlling cellular concentrations of cyclic nucleotides and have a central role in a variety of intracellular signaling events. cAMP PDEs are emerging as a promising class of drug targets in asthma and cardiovascular disease therapeutic areas.
There are no commercially available cell-based screening assays for PDE inhibitors: currently biochemical assays are done using pure substrates (cAMP or cGMP) and purified recombinant PDE enzymes. As with other biochemical screens on intracellular targets, false positives and false negatives may result from issues involving cell membrane permeability, cellular metabolism, and the like.
Here we report the development of a cell-based screening assay for cAMP phosphodiesterase (PDE) inhibitors. The assay is based on the BD ACTOne# technology (BD Biosciences) which utilizes a modified cyclic nucleotide-gated channel (CNG) to monitor intracellular cAMP changes in live cells. The CNG channel is localized on the plasma membrane, and opens when the intracellular cAMP level increases, resulting in ion flux and cell membrane depolarization. The influx of cations through the CNG channel can be quantified using membrane potential (MP) dyes. We modified the BD ACTOne technology to allow the detection of PDE inhibitors, and performed an inhibitor screen for PDE-IV, which is expressed endogenously in HEK293 cells. We optimized this assay in homogeneous 1536-well plate assay format for high throughput screening.
NCGC Assay Protocol Summary:
The medium contained 10% FBS (Invitrogen), 2 mM L-glutamine, and 250 ug/ml G418 (Cellgro) and 1 ug/ml puromycin (Clontech). ACTOneTM parental cells (BD Biosciences) were maintained in the same medium without puromycin.
The activity of the CNG channel was measured by BD ACTOneTM membrane potential dye kit (BD Biosciences). Forskolin, a positive control for cAMP activation and RO 20-1724, a PDE inhibitor, were both purchased from Sigma and solublized in DMSO.
Sequence,Parameter,Value,Description
1,Reagent,3 uL,1000 cells/well 1536 TC treated Black plate
3,Compound,0.5 uL,Kalypsys dispense RO 20-1724 100 uM final [A]
4,Reagent,3 uL,BD membrane potential dye
6,Compound,23 nL,Final concentration was 0.7nM to 22.9uM
8,Detector,EX 535 / EM 590 [B],Envision
Footnotes: [A] The stock 2 mM RO 20-1724 PDE inhibitor was made in 10 % DMSO. Parental cell line received 10 uM forskolin + 100 uM RO. [B] Envsion settings: Bottom Excitation 535/20 nm top emission 590/20, gain of 150 and 5 flashes per well.
Keywords: PDE, PDE-IV, cytotoxicity, flourescence, MLSMR, MLSCN, NIH Roadmap, qHTS, NCGC

Potency, inactive:
CCNc1ncc2nc(-c3ccc(Cl)cc3)c(=O)n(C)c2n1
N#CCCn1c(=O)c(-c2cccs2)nc2cnc(N3CCOCC3)nc21
COc1ccc2[nH]cc(CCNc3ncncc3-c3ccc(C(=O)N(C)C)cc3)c2c1
O=C(c1cccc(F)c1)N1CCC2(CCCN(c3ccc(-c4ccccc4)cc3)C2)CC1
COc1cc(=O)n(C)c2c(OC[C@@H](O)C(C)(C)O)cccc12
Cn1cccc1C(=O)N1CCC2(CC1)CN(C(=O)Nc1cccc(F)c1)C2
COc1cccc(Nc2ncc3nc(-c4cccs4)c(=O)n(CCC#N)c3n2)c1
COC(=O)N1CCC2(CCN(C(=O)Nc3ccc(OC)cc3)CC2)CC1
Cc1nc2cncnc2n(Cc2ccc(F)cc2)c1=O
c1ccc(C(c2ccccc2)N2CCC3(CCNCC3)CC2)cc1
Cc1noc(C)c1-c1nccc(N2CCN(C)CC2)n1
CC(C)(C)NC[C@H](O)c1cc(O)cc(O)c1
Cn1cccc1C(=O)N1CCC[C@@]2(CCN(C(c3ccccc3)c3ccccc3)C2)C1
CN(C)Cc1ccccc1-c1cncnc1NCc1ccccc1
O=C(Nc1cccc(F)c1)N1CCC2(CC1)CCN(C(=O)c1ccncc1)CC2
CC(=O)N1CCC2(CCCN(Cc3ccccc3)C2)CC1
O=C(c1ccco1)N1CCC[C@@]2(CCN(c3ncccn3)C2)C1
N#Cc1cccc(NC(=O)N2CC[C@@]3(CCCN(S(=O)(=O)c4ccccc4)C3)C2)c1
COc1ccccc1CNc1ccnc(-c2ccccc2OC)n1
N[C@H](C(=O)O)c1ccc(O)c(C(=O)O)c1
C[C@@H]1COc2c(N3CCN(C)CC3)c(F)cc3c(=O)c(C(=O)O)cn1c23
COc1ccc(C(=O)N2CCC3(CC2)CN(c2ncccn2)C3)cc1
CN1[C@@H](CC(=O)c2ccccc2)CCC[C@@H]1C[C@@H](O)c1ccccc1
Clc1ccccc1-c1nccc(NCCN2CCOCC2)n1
COc1ccc(NC(=O)N2CCCC3(CCN(C(=O)c4cccc(F)c4)CC3)C2)cc1
CN(C)C(=O)c1ccc(-c2ccc3ncnc(Nc4ccccc4)c3c2)cc1
O=c1cnc2cnc(Oc3ccccc3)nc2n1C1CC1
FC(F)(F)c1ccccc1-c1cncnc1NCCc1cnc[nH]1
COc1cccc(-c2cncnc2NCCc2cnc[nH]2)c1
CN(C)Cc1ccccc1-c1cncnc1NC1CC1
COc1ccc(CNc2ncncc2-c2c(C)noc2C)c(OC)c1
COc1ccc(NC(=O)N2CC3(CCNCC3)C2)cc1
N#Cc1cccc(NC(=O)N2CC[C@@]3(CCCN(C(=O)c4cc(C(F)(F)F)cc(C(F)(F)F)c4)C3)C2)c1
C[C@]12CCC3c4ccc(O)cc4CCC3[C@@H]1CCC2=O (stereo not given in full)
COC(=O)N1CCC2(CCCN(Cc3nccs3)C2)CC1
O=c1c(-c2ccc(Cl)cc2)nc2cnc(N3CCNCC3)nc2n1-c1ccccc1
O=C(c1ccco1)N1CCC[C@@]2(CCN(C(c3ccccc3)c3ccccc3)C2)C1
COc1ccc(Oc2ncc3nc(-c4cccc(C#N)c4)c(=O)n(C)c3n2)cc1
O=C(Nc1cccc(F)c1)N1CC[C@@]2(CCCN(C(=O)c3cnccn3)C2)C1
COCC(=O)N1CCC2(CCCN(Cc3ccc(C#N)cc3)C2)CC1
